The source of these data is PubChem BioAssay (Tox21).

The structures appear in SMILES notation. Unmarked numbers belong to inactive results. Inconclusive results are not listed. The source made the active and inactive calls. Calls come from the whole dose curve; as a rule, active = well fitted curve in the direction sought with a large enough effect in the repeat runs; inconclusive = weak or mixed curves; inactive = no such curve, though single readings can be large; an effect the other way counts as inactive or inconclusive.

Experiment [1] can be described thus: qHTS RealTime-Glo MT Cell Viability Assay in HEK293 cells - 0 hour (AID 1224880). Note: top concentration of the series differs between compounds; nearly all actives have a fitted effect of over 45% in size. In outline:
(§1)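 Real-time viability in HEK293: signal arises when living cells convert a prosubstrate for NanoLuc in the medium, so luminescence tracks viable cell number. Compound (23 nL, DMSO) added 5 h post-seeding; kinetic reads at 0–40 h, 37 C.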

Experiment [2] is described as follows: A CellTox Green Cytotoxicity Assay to monitor cytotoxicity in HEK293 cells - 32 hour (AID 1224881). Note: nearly all actives have a fitted effect of over 40% in size. In short, it runs like this: (§2)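 Cells (HEK293, 600/well) and dye reagent are dispensed together. After 5 h at 37 C, 23 nL compound is pinned in. Plates stay at 37 C for 40 h with fluorescence read at 0h, 8h, 16h, 24h, 32h and 40h.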
Experiment [3] is described as follows: A CellTox Green Cytotoxicity Assay to monitor cytotoxicity in HepG2 cells - 0 hour (AID 1224882). Note: nearly all actives have a fitted effect of over 35% in size. In outline:
(§3)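 Cells and non-lytic dye reagent are dispensed together (600 HepG2 cells/well) and incubated 5 h before DMSO compound transfer. Kinetic fluorescence is then recorded in the same wells during 40 h at 37 C.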

Experiment [4] can be described thus: A CellTox Green Cytotoxicity Assay to monitor cytotoxicity in HepG2 cells - 32 hour (AID 1224883). Note: nearly all actives have a fitted effect of over 50% in size. In outline: as §3
Experiment [5] in a line: A CellTox Green Cytotoxicity Assay to monitor cytotoxicity in HEK293 cells - 8 hour (AID 1224884). Note: nearly all actives have a fitted effect of over 35% in size. In short, it runs like this: as §2
Experiment [6] in a line: qHTS RealTime-Glo MT Cell Viability Assay in HepG2 cells - 16 hour (AID 1224885). Note: nearly all actives have a fitted effect of over 50% in size. Note: potency is the fitted concentration of half-maximal effect. In short, it runs like this:
(§4)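 Compound treatment began 5 h after plating HepG2 cells (600/well) with NanoLuc luciferase and prosubstrate. Plates stayed at 37 C for 40 h; luminescence was captured at six time points, 0 h through 40 h.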

Experiment [7] in a line: qHTS RealTime-Glo MT Cell Viability Assay in HEK293 cells - 24 hour (AID 1224886). For activity change, negative = cytotoxicity: top concentration of the series differs between compounds. Note: nearly all actives have a fitted effect of over 50% in size. Note: potency is the fitted concentration of half-maximal effect. In outline: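 Quantitative high-throughput screen of the Tox21 10K library in HEK293: cells and RealTime-Glo reagents plated together, compound added at 5 h, luminescence monitored through 40 h at 37 C.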
Background: In qHTS, concentration-response curves come from the screen itself.

Experiment [8] can be described thus: A CellTox Green Cytotoxicity Assay to monitor cytotoxicity in HEK293 cells - 16 hour (AID 1224888). Note: nearly all actives have a fitted effect of over 35% in size. In short, it runs like this: as §2
Experiment [9] is described as follows: qHTS RealTime-Glo MT Cell Viability Assay in HepG2 cells - 0 hour (AID 1224889). Note: nearly all actives have a fitted effect of over 50% in size. In short, it runs like this:
as §4

A short description of experiment [10]: qHTS RealTime-Glo MT Cell Viability Assay in HEK293 cells - 8 hour (AID 1224887). For activity change, negative = cytotoxicity: top concentration of the series differs between compounds. Note: nearly all actives have a fitted effect of over 50% in size. Note: potency is the fitted concentration of half-maximal effect. In short, it runs like this:
as §1
% is set by controls: 0 for no effect and ±100 for the full control effect.

As for `O=C(CCCCCCCCC#CI)Oc1ccccc1`, the Potency result in [1], in experiment [2], in experiment [3], in experiment [4], in experiment [5] and in experiment [7] was “inactive” throughout. Besides, the Potency result in experiment [8] and in [9] was “inactive” throughout. Moreover, the Potency in [6] was 15.1 µM (active).
For `O=C(NCCCN1CCOCC1)c1ccc(Cl)cc1`, the Potency result in experiment [1], in experiment [2], in experiment [3], in experiment [4], in experiment [5] and in experiment [6] was “inactive” in each case. In addition, the Potency result in experiment [7], in [8] and in experiment [9] was “inactive” in each case.
Take `O=C(O)c1cccc(O)c1`: the Potency entry in experiment [1], in experiment [2], in [3], in experiment [4], in experiment [5] and in experiment [6] was “inactive” each time. For the same molecule, the Potency result in experiment [7], in experiment [10], in experiment [8] and in [9] was “inactive” each time.
Consider `Cc1ccnc2ccccc12`, for which the Potency entry in experiment [1], in [2], in [3], in experiment [4], in [5] and in [6] was “inactive” in each case. Besides, the Potency entry in experiment [7], in experiment [8] and in [9] was “inactive” throughout.
On to `C=CC(C)(C)CC(=O)OC`, for which the Potency entry in experiment [1], in experiment [2], in experiment [3], in experiment [4], in experiment [5] and in [6] was “inactive” throughout. For the same molecule, the Potency entry in experiment [8] and in [9] was “inactive” each time. Also, the Potency in experiment [7] was 1.38 µM (active).
Consider `O=C(CS)OCCOC(=O)CS`, for which the Potency result in experiment [1], in experiment [2], in [3], in experiment [4], in experiment [5] and in [6] was “inactive” in each case. In addition, the Potency entry in experiment [7], in experiment [10], in experiment [8] and in experiment [9] was “inactive” each time.
For the molecule `CC(C)c1nnc2ccc(-c3ocnc3-c3cc(F)ccc3F)cn12`, the Potency result in [1], in [2], in experiment [3], in experiment [4], in [5] and in experiment [6] was “inactive” in each case. Also, the Potency result in experiment [8] and in [9] was “inactive” in each case. The Potency in [7] and in experiment [10] was 19.5 µM (active) throughout.
Consider `O=C(O)Cc1ccc(-c2ccccc2)cc1`, for which the Potency entry in [1], in experiment [2], in experiment [3], in experiment [4], in [5] and in experiment [6] was “inactive” throughout. Moreover, the Potency result in [7] and in experiment [8] was “inactive” each time.
With `COC(=O)[C@@H]1CC2=CC(=O)CC[C@]2(C)[C@@]23O[C@@H]2C[C@@]2(C)[C@@H](CC[C@@]24CCC(=O)O4)[C@H]13`, the Potency entry in experiment [1], in [2], in experiment [3], in [4], in [5] and in [6] was “inactive” throughout. For the same molecule, the Potency result in experiment [7], in experiment [10], in experiment [8] and in experiment [9] was “inactive” in each case.
As to `CN1Cc2cc(C(=O)N3CCC(C4CCNCC4)CC3)ccc2N[C@@H](CC(=O)O)C1=O`, the Potency entry in experiment [1], in experiment [2], in experiment [3], in experiment [4], in [5] and in experiment [6] was “inactive” in each case. Further, the Potency result in experiment [7], in [10], in experiment [8] and in experiment [9] was “inactive” in each case.
As for `CCOC(=N)CC(=O)OCC`, the Potency entry in experiment [1], in experiment [2], in experiment [3], in experiment [4], in experiment [5] and in [6] was “inactive” throughout. Further, the Potency result in [7], in experiment [8] and in [9] was “inactive” in each case.
With `NCC1CCCC(CN)C1` (stereo not drawn), the Potency entry in experiment [1], in experiment [2], in experiment [3], in experiment [4], in experiment [5] and in [6] was “inactive” in each case. Also, the Potency entry in [7], in experiment [10], in experiment [8] and in experiment [9] was “inactive” throughout.
On to `Fc1ccccc1[C@@H](F)COC1CCC(Nc2ncnc3[nH]ncc23)CC1` (stereo partly drawn), for which the Potency result in experiment [1], in experiment [2], in experiment [3], in experiment [4], in [5] and in experiment [6] was “inactive” throughout. For the same molecule, the Potency entry in [8] is “inactive”. In addition, the Potency in experiment [7] was 21.9 µM (active).
Consider `CC1CN(c2cc3c(cc2F)c(=O)c(C(=O)O)cn3-c2ccc(F)cc2F)CCN1` (stereo not drawn), for which the activity change, negative = cytotoxicity in experiment [1] was 15.1% [at 6.97 µM]; in experiment [7], 6.23% [at 6.97 µM]; in experiment [10], 7.56% [at 6.97 µM]; in [9], -3.32% [at 6.97 µM]. In addition, the results for the cytotoxicity increase in experiment [2], in experiment [4] and in experiment [5] were -2.92% [at 6.97 µM], 0.181% [at 6.97 µM] and 1.21% [at 6.97 µM], respectively. The cytotoxicity in [3] is 5.97% [at 6.97 µM]. Besides, the activity change, negative = cytotoxic in experiment [6] is 2.01% [at 6.97 µM]. In addition, the activity change in experiment [8] was -0.883% [at 6.97 µM, stronger effect = higher value].
In the case of `C=CCOC(=O)/C=C\C(=O)OCC=C`, the Potency result in experiment [1], in experiment [2], in [3], in experiment [4], in [5] and in [6] was “inactive” in each case. Also, the Potency entry in experiment [10], in experiment [8] and in [9] was “inactive” throughout.
For the molecule `O=C(O)c1snc(Cl)c1Cl`, the Potency result in experiment [1], in [2], in experiment [3], in experiment [5], in experiment [6] and in [7] was “inactive” each time. Further, the Potency entry in [10], in [8] and in experiment [9] was “inactive” throughout.
With `CC(=O)N(c1onc(C)c1C)S(=O)(=O)c1ccc(N)cc1`, the Potency entry in experiment [1], in experiment [2], in experiment [3], in experiment [5], in [6] and in experiment [7] was “inactive” in each case. Moreover, the Potency entry in [10], in [8] and in experiment [9] was “inactive” throughout.
